Laboratory results taken from PubChem BioAssay (NCATS).
Records with an inconclusive call do not appear. Where a call stands in place of a potency, no number is given. Active and inactive are the calls of the source. The call rests on the fitted dose curve; in most records, active means well fitted inhibition curve with a large enough effect; inconclusive means small, poorly fitted or top-dose-only effect; inactive means no such curve, though single readings can be large or run the other way.
Potency means the concentration at half of the fitted maximal effect.

Assay: qHTS Screen of the MIPE 4.0 Collection Against Ewings Sarcoma (EW8) (AID 1259255); further: nearly all actives have a fitted effect of over 35% in size
Settings: EW8 Ewing sarcoma viability, CellTiter-Glo, 48 h; series mostly up to 45.8 µM
In short: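 Here, cells in 5% FBS RPMI were exposed for two days (48 h) to compound dilutions added four hours after plating. ATP-based CellTiter-Glo luminescence measured viability, normalized to vehicle and no-cell blanks.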
In the case of CON=C(C(=O)N[C@@H]1C(=O)N2C(C(=O)O)=C(Cn3ccc(=N)n3CCO)CS[C@H]12)c1csc(N)n1, the Potency was “inactive”. With CCc1cc(C(C)=NOCc2ccc(C3CCCCC3)c(C(F)(F)F)c2)ccc1CN1CC(C(=O)O)C1 the Potency was “inactive”. For COc1ccc([C@@H]2CNC(=O)C2)cc1OC1CCCC1, the Potency was 9350 nM (active). With N#CC(=Cc1ccc(O)c(O)c1)C(=O)NCc1ccccc1 the Potency was 18700 nM (active). For CC(=O)O[C@]1(C(C)=O)CC[C@H]2[C@@H]3C=C(C)C4=CC(=O)CC[C@]4(C)[C@@H]3CC[C@@]21C, the Potency was 7430 nM (active). In the case of C=CC[C@@H]1C=C(C)C[C@H](C)C[C@H](OC)[C@H]2O[C@@](O)(C(=O)C(=O)N3CCCC[C@H]3C(=O)O[C@H](C(C)=C[C@@H]3CC[C@H](O)[C@H](OC)C3)[C@@H](C)[C@@H](O)CC1=O)[C@@H](C)C[C@@H]2OC, the Potency was 1660 nM (active). In the case of N#CC(=C(N)Sc1ccc(N)cc1)c1ccccc1C(F)(F)F, the Potency was 3320 nM (active). With COc1cc(C)c(Sc2cnc(NC(=O)c3ccc(CNC(C)C(C)(C)C)cc3)s2)cc1C(=O)N1CCN(C(C)=O)CC1 (stereo not given) the Potency was 1480 nM (active). In the case of COc1ccc(Nc2cc(-c3cnc(N)nc3)nc(N3CCOCC3)n2)cn1, the Potency was 11800 nM (active). In the case of C[N+]1(C)[C@@H]2C[C@@H](OC(=O)C(O)(c3cccs3)c3cccs3)C[C@H]1[C@@H]1O[C@@H]12, the Potency was “inactive”. With CC(=O)N[C@H]1[C@@H]([C@H](O)[C@H](O)CO)OC(C(=O)O)=C[C@@H]1N=C(N)N the Potency was “inactive”. With C=C1C[C@@]2(O)O[C@@]3(C[C@H]2C(C)C)[C@H](C)CC[C@H]13 the Potency was “inactive”. In the case of CS(=O)(=O)N1CCc2c(-c3cnc(N)nc3)nc(N3CCOCC3)nc21, the Potency was 1320 nM (active). With O=C(O)c1ccc(Nc2ncc3c(n2)-c2ccc(Cl)cc2C(c2c(F)cccc2F)=NC3)cc1 the Potency was 296 nM (active). With Cc1ccc2nc(NCCN)c3ncc(C)n3c2c1 the Potency was 9350 nM (active). With O=C(O)C=Cc1ccc(Cn2ccnc2)cc1 the Potency was “inactive”. With CC(=O)N1CCN(c2ccc(OCc3nn(C)c(C)c3-c3cccc4c(CCCOc5cccc6ccccc56)c(C(=O)O)n(Cc5cccnc5)c34)cc2)CC1 the Potency was 3720 nM (active). With NC1=N[C@H]2[C@H](CS[C@H]2CCCCC(=O)O)N1 the Potency was “inactive”. For OCc1ccccc1O[C@@H]1O[C@H](CO)[C@H](O)[C@H](O)[C@H]1O, the Potency was “inactive”. With OCCN1C[C@H](O)[C@@H](O)[C@H](O)[C@@H]1CO the Potency was “inactive”. With COC(=O)[C@@H]1CC2=CC(=O)CC[C@]2(C)[C@@]23O[C@@H]2C[C@@]2(C)[C@H](CC[C@@]24CCC(=O)O4)[C@@H]13 the Potency was “inactive”. With CN[C@H](CC(C)C)C(=O)N[C@H]1C(=O)N[C@@H](CC(N)=O)C(=O)N[C@@H]2C(=O)N[C@H]3C(=O)N[C@H](C(=O)N[C@H](C(=O)O)c4cc(O)cc(O)c4-c4cc3ccc4O)[C@H](O)c3ccc(c(Cl)c3)Oc3cc2cc(c3O[C@@H]2O[C@H](CO)[C@@H](O)[C@H](O)[C@@H]2O[C@H]2C[C@](C)(N)[C@H](O)[C@H](C)O2)Oc2ccc(cc2Cl)[C@H]1O the Potency was “inactive”. With Cc1cn([C@@H]2O[C@H](CO)[C@@H](O)[C@H]2F)c(=O)[nH]c1=O the Potency was “inactive”. In the case of Cc1ccccc1C(=O)Nc1ccc(C(=O)N2CCCC(O)c3cc(Cl)ccc32)c(C)c1 (stereo not given), the Potency was “inactive”. With CNC(=O)Nc1ccc(-c2nc(N3CC4CCC(C3)O4)c3cnn(C4CCC5(CC4)OCCO5)c3n2)cc1 the Potency was 13.2 nM (active). In the case of CN[C@H]1[C@@H](O)[C@@H]2O[C@@H]3O[C@H](C)CC(=O)[C@]3(O)O[C@@H]2[C@@H](NC)[C@H]1O, the Potency was 1320 nM (active). With O=c1[nH]c(=O)n([C@H]2C[C@@H](O)[C@@H](CO)O2)cc1C=CBr the Potency was “inactive”. In the case of C=Cc1c(C)c2cc3nc(cc4[nH]c(cc5nc(cc1[nH]2)C(C)=C5CCC(=O)O)c(CCC(=O)OC)c4C)[C@@]1(C)C3=CC=C(C(=O)OC)[C@H]1C(=O)OC, the Potency was 118 nM (active). In the case of CC(C)(O)CC[C@@H](O)[C@](C)(O)[C@H]1CC[C@@]2(O)C3=CC(=O)[C@@H]4C[C@@H](O)[C@@H](O)C[C@]4(C)[C@@H]3CC[C@]12C, the Potency was “inactive”. In the case of CCCCC(=O)O[C@]1(C(=O)CO)[C@@H](C)C[C@H]2[C@@H]3CCC4=CC(=O)C=C[C@]4(C)[C@@]3(F)[C@@H](O)C[C@@]21C, the Potency was “inactive”.
